CF NFkB inh: blocks PAF-induced NF-kB reporter in cystic fibrosis cells; KKLEB NF-kB-GFP reporter, GFP fluorescence overnight; inhibition, % at 5 µM; actives 0.86% (n = 360,000); AID 588850;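 active means at least 50% inhibition at 5 µM, scaled per plate between neutral and stimulator controls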;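 further: PAF is a Pseudomonas aeruginosa culture filtrate used as stimulus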
Peg3 promoter: reduces Peg3 promoter-driven luciferase expression in HeLa; HeLa PEG-Prom luciferase reporter, luminescence, overnight; inhibition, % at 20 µM; actives 1.7% (n = 360,000); AID 588405;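 active means inhibition of at least 50% at 20 µM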
KKLEB cytotox: counter-screen for CF NF-kB inhibitors: cytotoxicity | actives 0.36% (n = 360,000) | activity change (cytotoxicity), % at 5 µM | KKLEB CF airway cells viability, ATPlite luminescence, overnight; active compounds read low; cells stimulated with P. aeruginosa culture filtrate | AID 602141;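 active means corrected activity change at or below -50% at 5 µM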
HIF-2a block: blocks HIF-2a reporter activity; inhibition, % at 18.8 µM; AID 624352; 786-0 RCC cells HIF-2a reporter, luciferase luminescence, overnight; actives 0.72% (n = 360,000);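 active means inhibition of the luminescence signal of 40% or more relative to plate controls, in a single-dose primary screen at 18.75 µM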
Shn3 inh set2: inhibitors of Schnurri-3 3'UTR reporter in osteoblasts | actives 0.52% (n = 360,000) | AID 588674 | Clone20 osteoblast Shn3 3'UTR firefly luciferase, 24 h | inhibition, % at 12.5 µM;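 active means mean inhibition of at least 75% with every replicate also reaching 75%; inconclusive means mean inhibition at least 75% but some replicate below; inactive means mean inhibition below 75%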
MITF TRPM1 inh: reduces MITF-dependent TRPM1 promoter luciferase signal. AID 488899. actives 0.83% (n = 330,000). inhibition, % at 12.5 µM. SK-MEL-5 TRPM1 promoter luciferase, 24 h;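 active means mean inhibition across replicates of 60% or more, whatever share of single replicates reaches that level; inconclusive means some that reach 60%, reason not given; inactive means mean inhibition across replicates below 60%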
Of the large screens only hits and unclear results are named; the others gave an inactive call. An excerpt weighted towards active compounds, which were near 2.8% of everything screened.

COc1cccc(/C=N/Nc2ncnc3scc(-c4ccccc4)c23)c1O	Peg3 promoter 60.0, Shn3 inh set2 85.5, MITF TRPM1 inh 70.1
COc1cccc(/C=N/Nc2nc3ccccc3n3cnnc23)c1	none
Cc1ccc(NC(=O)C2CCN(S(=O)(=O)c3c(C)noc3/C=C/c3ccco3)CC2)nc1	MITF TRPM1 inh 72
CCCCCCc1cc2cc(C(=O)Nc3ccccc3)c(=O)oc2cc1O	CF NFkB inh 79, KKLEB cytotox -83, MITF TRPM1 inh 72
COCCCNC1=C(Cl)C(=O)c2ccccc2C1=O	HIF-2a block 84 (no result: Shn3 inh set2)
COc1cc2cc(CN(CCc3cccc(C)c3)C(=S)NCCCN3CCOCC3)c(=O)[nH]c2cc1OC	none
N#CC1=C(N)Oc2n[nH]c(-c3cccs3)c2C1C1C=CCCC1 (stereo not drawn)	none
COc1cc(N=Nc2ccc(Br)cc2)cc(C=O)c1O	CF NFkB inh 84.9 (no result: MITF TRPM1 inh)
CCN(CC)S(=O)(=O)c1cccc(NC(=O)CNc2cccc(S(=O)(=O)N3CCOCC3)c2)c1	Shn3 inh set2 88
Cc1cccc(Nc2nc(NCc3ccco3)c3ccccc3n2)c1	Peg3 promoter 85, Shn3 inh set2 88
COc1cc(/C=C2/CC/C(=C/c3ccc(O)c(OC)c3)C2=O)ccc1O	none
CC(Sc1nc2ccccc2c(=O)n1CC1CCCO1)C(=O)N(C)Cc1ccccc1 (stereo not drawn)	none
Cc1ccc2nsnc2c1S(=O)(=O)N(Cc1cc2cccc(C)c2[nH]c1=O)CC1CCCO1 (stereo not drawn)	Peg3 promoter 84
CCOC(=O)c1c(-c2ccccc2)nnn1-c1nc(OCC)nc(N2CCCCC2)n1	Peg3 promoter 53
COc1cc(OC)c2c(-c3ccccc3)cc(=O)oc2c1C(CCN1CCOCC1)c1ccc(N(C)C)cc1 (stereo not drawn)	none
CCn1c(/C=C/c2ccccc2)nc2ccccc21	KKLEB cytotox -52.6
O=C(COC(=O)c1ccc(F)c([N+](=O)[O-])c1)NC(=O)NCc1ccccc1	Peg3 promoter 97, MITF TRPM1 inh 70
O=C(CCCN1C(=O)/C(=C/c2cccs2)SC1=S)Nc1cccc(O)c1	Peg3 promoter 61
CCOc1ccc(-n2nnnc2-c2nc3ccccc3s2)cc1	CF NFkB inh 70, KKLEB cytotox -70
COc1cc2c(cc1NC(=O)c1cc(-c3cccnc3)nc3ccc(C)cc13)oc1ccccc12	Peg3 promoter 63
COc1ccc(-c2nc(-c3ccc(NC(=O)c4ccncc4)cc3)no2)cc1OC	Peg3 promoter 99, Shn3 inh set2 90 (no result: MITF TRPM1 inh)
N#Cc1cc(C(=O)c2cc(Cl)ccc2O)cn(-c2ccccc2)c1=O	none
COc1ccccc1-c1sc2cc3c(cc2c1-c1ccc(OCCN2CCCCC2)cc1)OCO3	Peg3 promoter 100
COc1ccc(NC(=O)c2oc3ccc(S(=O)(=O)N4CCC5(CC4)OCCO5)cc3c2C)cc1	Peg3 promoter 69
COc1ccc(-n2c(-c3ccccc3)c[n+]3c2CCC3)cc1	none
CC(C)C(NC(=O)c1ccc(C(C)(C)C)cc1)C(=O)Nc1ccc(N2CCOCC2)cc1 (stereo not drawn)	none
CCOC(=O)C1CCCN(C(=O)c2cc(C)oc2C)CC1 (stereo not drawn)	none (no result: MITF TRPM1 inh)
COc1ccc(-c2oc(NC(=O)CCl)c(C#N)c2-c2ccc(OC)cc2)cc1	Peg3 promoter 102.4 (no result: Shn3 inh set2)
O=C(NCCOc1ccc(F)cc1)C1CCC(=O)N(CCc2ccccn2)C1 (stereo not drawn)	none
C[C@@H]1CCCCO[C@H](CN(C)S(=O)(=O)c2ccccc2)[C@@H](C)CN([C@H](C)CO)C(=O)c2cc(NC(=O)Cc3ccccc3)ccc2O1	none (no result: MITF TRPM1 inh)
CC1(C(=O)NS(=O)(=O)Cc2ccccc2C(F)(F)F)CCN1C(=O)c1ccco1 (stereo not drawn)	none (no result: MITF TRPM1 inh)
CCOC(=O)N1C2c3ccccc3C(c3ccccc32)N1C(=O)OCC	none
COC(=O)N1C(=O)[C@](c2ccccc2)(C(C)C)N1C(=O)OC	none
COc1ccc(/C=C2/CCC(CN3CCOCC3)C2=O)cc1 (stereo not drawn)	CF NFkB inh 66, Peg3 promoter 101, KKLEB cytotox -55, HIF-2a block 87, Shn3 inh set2 inconclusive, MITF TRPM1 inh 99
Cc1ccc2c(c1)/C(=N/OS(=O)(=O)c1ccccc1)CCS2	none
O=C(CCc1ccccc1)N1CCN(S(=O)(=O)c2cccs2)CC1	none

Screening results deposited in PubChem BioAssay by several laboratories.
